# Measured values taken from PubChem BioAssay AID504332 (National Center for Advancing Translational Sciences (NCATS), 2011).
# Hit rate of the full screen: of about 350,000 compounds, about 31,000 (8.9%) were called active. Not shown: some 15% with an inconclusive outcome. What follows is part of a selection rich in actives, with near analogues and random picks from the rest. A number with no mark means an inactive call. Calls follow the shape of the dose curve; as a rule, active = well fitted inhibition curve with a large enough effect; inconclusive = small, poorly fitted or top-dose-only effect; inactive = no such curve, though single readings can be large or run the other way.
# Target: Histone-lysine N-methyltransferase EHMT2 (Homo sapiens) (UniProt Q96KQ7)
# Sequence (Q96KQ7 913-1193 limits assumed): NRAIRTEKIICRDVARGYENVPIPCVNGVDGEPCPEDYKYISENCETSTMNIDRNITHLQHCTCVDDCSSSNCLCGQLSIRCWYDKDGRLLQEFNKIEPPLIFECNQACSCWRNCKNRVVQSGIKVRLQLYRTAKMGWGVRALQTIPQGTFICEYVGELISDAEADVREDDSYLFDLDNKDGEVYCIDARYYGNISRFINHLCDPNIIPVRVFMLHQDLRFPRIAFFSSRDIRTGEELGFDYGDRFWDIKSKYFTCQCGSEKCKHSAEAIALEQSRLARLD
# Test: qHTS Assay for Inhibitors of Histone Lysine Methyltransferase G9a; also: nearly all actives have a fitted effect of over 75% in size
# Details: G9a H3K9 monomethylation, AlphaScreen, 2 h; series mostly up to 59 µM; activity, negative = inhibition: at the top concentration
# Procedure, shortened: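 Signal arises when biotinylated H3K9 peptide, once monomethylated, bridges streptavidin donor and antibody-captured acceptor beads. Enzyme at 20 nM was preincubated 15 min with test compounds; peptide 500 nM and SAM 20 uM then reacted for 2 h.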
# % is scaled to controls: 0 for no effect and ±100 for the full control effect; potency is read from the fitted curve at half-maximal effect.
SMILES,"activity, negative = inhibition",Potency
Cc1ccc(-c2nn3c(=O)cc(CN4CCN(C(=O)Nc5cccc(C(F)(F)F)c5)CC4)nc3s2)cc1,7.31%,
COc1cccc(CNC(=O)CCc2nc(-c3ccc(C)cc3)no2)c1,20.6%,
COc1cc(OC)c(NC(=O)Cc2ccc(-n3c(C)nc4cccnc43)cc2)cc1Cl,-25.8%,
Cc1nc(-c2ccc(F)cc2)c(CC(=O)Nc2cccc(S(=O)(=O)N3CCOCC3)c2)s1,9.73% [at 0.501 µM],
Cc1cccc(C)c1Nc1nnc(SCC(=O)Nc2sccc2C#N)s1,-7.51%,
Cc1ccn2cc(-c3nonc3C)cc2c1,,10 µM (active)
O=c1c(=O)n(Cc2c(F)cccc2Cl)ccn1Cc1ccccc1,-38%,
CCc1ccc2nc(N(CCCN(C)C)C(=O)c3ccc4c(c3)OCCO4)sc2c1,89.7% [at 102 µM],
CN(C)S(=O)(=O)c1ccc(C(=O)N(Cc2cccnc2)c2nc3c(F)cc(F)cc3s2)cc1,-4.21%,
COc1ccccc1-n1c(=S)[nH]c2c(sc(=S)n2-c2ccc(C)cc2C)c1=O,,7.94 µM (active)
O=C(c1ccc(OC2CCN(Cc3ccccn3)CC2)cc1)N1CCCCCC1,8.07% [at 102 µM],
CCOC(=O)CSC1=Nc2ccccc2C2=NC(CCC(=O)NCc3ccc(F)cc3)C(=O)N12 (stereo not drawn),3.43%,
CCOC(=O)C(Sc1ncc(C#N)c(N)n1)C(C)C (stereo not drawn),,39.8 µM (active)
CCN1C(=O)C(=O)N(CC(=O)Nc2cc(C)ccc2C)C1=O,1.01% [at 2.33 µM],
COC(=O)c1c(NC(=O)c2ccc(Cl)c(Cl)c2)sc2c1CCCC2,-44.1%,
O=C(CC1SC(=Nc2ccccc2)N(Cc2ccccn2)C1=O)Nc1cccc(Cl)c1 (stereo not drawn),,8.91 µM (active)
CN(C)/C=C1/C(=O)Nc2ccccc21,-2.73% [at 12.7 µM],
Cc1ccc(C)c(CNC(=O)c2cc3ccccn3n2)c1,-1.14%,
CC(=O)Nc1ccc(C(=O)Nc2nc(-c3cc(C)n(Cc4ccccc4)c3C)cs2)cc1,0.836%,
CCN(CC)S(=O)(=O)c1ccc(C(=O)N=c2sc3cccc(OC)c3n2C)cc1,31.3%,
CCN(C(=O)Cn1cnc2sc(C)c(S(=O)(=O)N3CCN(c4ncccn4)CC3)c2c1=O)c1ccccc1F,1.78%,
Cc1ccc(CNC(=O)Cn2cnc(S(=O)(=O)N3CCCCC3)c2)o1,5.58%,
CCOc1ccc(N(CC)C(=O)c2noc3c2COc2ccc(C)cc2-3)cc1,10.9%,
O=C(CCn1c(=O)[nH]c2ccccc2c1=O)NCCCN1CCN(c2cccc(Cl)c2)CC1,-3.86%,
Cc1ccc(NS(=O)(=O)c2ccc(C(=O)NCCCN3CCOCC3)cc2)cc1,-22.7% [at 102 µM],
COc1ccc(Cl)cc1C(=O)NCC#N,-0.132% [at 12.7 µM],
CCS(=O)(=O)c1cc([N+](=O)[O-])c(Sc2ccccc2N)s1,,1.12 µM (active)
CC(NC(=O)c1ccccc1F)c1cccc2ccccc12 (stereo not drawn),0% [at 2.33 µM],
